# Data taken from the antibiotic and cytotoxicity screens of Wong et al. (2023).
# In all, about 39,000 compounds went through this assay and about 3,300 (8.5%) were called active. Shown is part of a subset that was picked to be rich in actives.
# Test system: HepG2
# Assay: cytotoxicity call (relative viability < 0.9)
# Conditions: 10 µM
row,Compound,cytotoxicity call
1,COCC#Cc1cnc2c(c1)C(=O)N([C@H](C)CO)C[C@H](C)[C@@H](CN(C)S(=O)(=O)c1cccc(OC)c1)O2,inactive
2,CCOC(=O)C1=C(C)N[C@@]2(O)C[C@@H]1[C@H]1CO[C@@H]2O1,inactive
3,CCc1c(C)[nH]c2ncnn2c1=O,inactive
4,C[C@H](CO)N1C[C@H](C)[C@H](CN(C)Cc2ccc(-c3ccccc3)cc2)Oc2ccc(NS(=O)(=O)c3ccc(F)cc3)cc2C1=O,inactive
5,CCS(=O)(=O)N1C[C@]2(CN(Cc3cc(ccc3F)F)C2)c2c(n(c3cc(ccc23)OC)C)[C@H]1CO,inactive
6,Cn1cnc(S(=O)(=O)N[C@@H]2C=C[C@@H](CC(=O)NCC3CC3)O[C@H]2CO)c1,inactive
7,C[C@@H]1CCCCO[C@H](CN(C)CC2CCCCC2)[C@@H](C)CN([C@H](C)CO)C(=O)c2cc(NC(=O)Nc3ccc(C(F)(F)F)cc3)ccc2O1,active
8,CS(=O)(=O)OCCCCOS(C)(=O)=O [listing 2 of 2 here],inactive
9,Clc1ccc(COC(Cn2ccnc2)c2ccc(Cl)cc2Cl)cc1.O=[N+]([O-])O (configuration not stated),active
10,CNCCC(Oc1ccccc1C)c1ccccc1.Cl (configuration not stated),inactive
11,C[C@@H]1CN([C@H](C)CO)C(=O)c2c(c3ccccc3n2C)-c2ccccc2CO[C@@H]1CN(C)Cc1ccc(O)cc1,inactive
12,COc1ccc(S(=O)(=O)N(C)C[C@@H]2OCCCC[C@H](C)Oc3ccc(NC(=O)CCC(F)(F)F)cc3C(=O)N([C@@H](C)CO)C[C@H]2C)cc1,inactive
13,C[C@H]1CN([C@@H](C)CO)C(=O)c2cccc(NC(=O)c3ccc(-c4nccs4)cc3)c2O[C@H]1CN(C)C(=O)Nc1ccc(F)cc1,inactive
14,C[C@@H]1CCCCO[C@H](CN(C)C(=O)Nc2ccc(C(F)(F)F)cc2)[C@@H](C)CN([C@H](C)CO)C(=O)c2cc(NS(=O)(=O)c3cn(C)cn3)ccc2O1,inactive
15,C[C@H](CO)N1C[C@H](C)[C@@H](CN(C)Cc2ccc3c(c2)OCO3)Oc2ccc(NC(=O)Nc3cccc4ccccc34)cc2C1=O,inactive
16,C[C@@H]1CN([C@@H](C)CO)C(=O)c2cc(NC(=O)Nc3ccccc3)ccc2O[C@@H]1CN(C)Cc1ccc(C(F)(F)F)cc1,active
17,C[C@H](CO)N1C[C@H](C)[C@@H](CN(C)C(=O)Nc2ccc(C(F)(F)F)cc2)Oc2c(NC(=O)Nc3ccc(C(F)(F)F)cc3)cccc2C1=O,active
18,C[C@@H]1CCCCO[C@@H](CN(C)S(=O)(=O)c2ccc(F)cc2)[C@H](C)CN([C@@H](C)CO)C(=O)c2cc(NC(=O)Nc3ccc(C(F)(F)F)cc3)ccc2O1,inactive
19,Cc1noc(C)c1NC(=O)Nc1ccc2c(c1)CC(=O)N([C@H](C)CO)C[C@H](C)[C@H](CN(C)CC1CC1)O2,inactive
20,COc1ccc(NC(=O)Nc2cccc3c2O[C@@H](CN(C)Cc2ccc(-c4ccccc4)cc2)[C@H](C)CN([C@@H](C)CO)C3=O)cc1,inactive
21,C[C@@H]1CCCCO[C@@H](CN(C)C(=O)Nc2cccc3ccccc23)[C@H](C)CN([C@@H](C)CO)C(=O)c2cc(NS(=O)(=O)c3cccs3)ccc2O1,inactive
22,C[C@@H]1CN([C@@H](C)CO)C(=O)c2cc(NC(=O)Cn3cnnn3)ccc2O[C@H]1CN(C)Cc1ccc(-c2ccccc2)cc1,inactive
23,c1cc[n+](C[n+]2ccccc2)cc1,inactive
24,O=C(O)c1cc(O)c2c(c1)C(C1c3cc(C(=O)O)cc(O)c3C(=O)c3c(OC4OC(CO)C(O)C(O)C4O)cccc31)c1cccc(OC3OC(CO)C(O)C(O)C3O)c1C2=O (configuration not stated),active

row,Compound,cytotoxicity call
1,C[C@H](NC(=O)[C@@H](Cc1ccc2ccccc2c1)NC(=O)[C@@H](C)N)C(=O)N[C@@H](Cc1c[nH]c2ccccc12)C(=O)N[C@H](Cc1ccccc1)C(=O)N[C@@H](CCCCN)C(N)=O,inactive
2,C[C@@H]1CCCCO[C@@H](CN(C)C(=O)Nc2ccc(C(F)(F)F)cc2)[C@H](C)CN([C@@H](C)CO)C(=O)c2cc(NC(=O)Cc3ccccc3)ccc2O1,inactive
3,CS(=O)(=O)OCCCCOS(C)(=O)=O [listing 1 of 2 here],inactive
4,C[C@@H]1CN([C@@H](C)CO)C(=O)c2cc(NC(=O)Cn3cnnn3)ccc2O[C@@H]1CN(C)S(=O)(=O)c1ccc(F)cc1,inactive
5,C[C@@H]1CCCCO[C@@H](CN(C)Cc2ccc(Cl)c(Cl)c2)[C@@H](C)CN([C@H](C)CO)C(=O)c2cc(NS(=O)(=O)c3ccc(F)cc3)ccc2O1,active
6,C[C@H](CO)N1C[C@H](C)[C@H](CN(C)C(=O)Nc2ccc(C(F)(F)F)cc2)Oc2c(NS(=O)(=O)c3ccc(Cl)cc3)cccc2C1=O,active
7,OC[C@H]1O[C@@H](O[C@@H]2[C@@H](O)[C@H](O)[C@H](O[C@@H]3[C@@H](O)[C@H](O)[C@H](O)O[C@@H]3CO)O[C@@H]2CO)[C@@H](O)[C@@H](O)[C@@H]1O,inactive
8,C[C@@H]1CN([C@@H](C)CO)C(=O)c2cc(NC(=O)Nc3ccc(C(F)(F)F)cc3)ccc2O[C@@H](C)CCCCO[C@@H]1CN(C)S(=O)(=O)c1cccs1,inactive
9,O=C(OCC1OC(OC(=O)c2cc(O)c(O)c(OC(=O)c3cc(O)c(O)c(O)c3)c2)C(OC(=O)c2cc(O)c(O)c(OC(=O)c3cc(O)c(O)c(O)c3)c2)C(OC(=O)c2cc(O)c(O)c(OC(=O)c3cc(O)c(O)c(O)c3)c2)C1OC(=O)c1cc(O)c(O)c(OC(=O)c2cc(O)c(O)c(O)c2)c1)c1cc(O)c(O)c(OC(=O)c2cc(O)c(O)c(O)c2)c1 (configuration not stated),active
10,COc1nonc1NC(C)=O,inactive
11,C[C@H](CO)N1C[C@H](C)[C@H](CN(C)Cc2ccc(C(=O)O)cc2)OCCCC[C@H](C)Oc2ccc(NS(=O)(=O)c3ccc(Cl)cc3)cc2C1=O,inactive
12,O=C(/C=C/c1ccc(CNc2ccc([C@H]3O[C@@H](CSc4ccncc4)C[C@H](c4ccccc4)O3)cc2)cc1)NO,active
13,Cc1noc(C)c1S(=O)(=O)Nc1ccc2c(c1)C(=O)N([C@H](C)CO)C[C@H](C)[C@H](CN(C)S(=O)(=O)c1ccc(Cl)cc1)O2,inactive
14,COc1ccc(CN(C)C[C@@H]2OCCCC[C@@H](C)Oc3ccc(NS(=O)(=O)c4c(C)noc4C)cc3C(=O)N([C@H](C)CO)C[C@H]2C)cc1,inactive
15,C[C@H](CO)N1C[C@H](C)[C@H](CN(C)C(=O)Nc2ccc(F)cc2)Oc2c(NC(=O)Nc3cccc4ccccc34)cccc2C1=O,active
16,C[C@@H]1CN([C@H](C)CO)C(=O)c2cc(NC(=O)Nc3ccc(C(F)(F)F)cc3)ccc2O[C@@H](C)CCCCO[C@@H]1CN(C)S(=O)(=O)c1cccs1,inactive
17,C[C@H](CO)N1C[C@H](C)[C@@H](CN(C)S(=O)(=O)c2ccc(Cl)cc2)OCCCC[C@H](C)Oc2ccc(NC(=O)c3ccncc3)cc2C1=O,inactive
18,CCC(=O)Nc1ccc2c(c1)OC[C@H](C)N(C(=O)CN1CCOCC1)C[C@H](C)[C@@H](OC)CN(C)C2=O,inactive
19,O=C(C[C@@H]1C[C@@H]2c3cc(NC(=O)c4ccc5c(c4)OCO5)ccc3O[C@@H]2[C@@H](CO)O1)NCCc1ccccc1,inactive
20,C[C@H]1CCCCO[C@H](CN(C)Cc2ccc(C(=O)O)cc2)[C@@H](C)CN([C@@H](C)CO)C(=O)c2cc(NS(=O)(=O)c3ccc(Cl)cc3)ccc2O1,inactive
21,O=c1c(O)c(-c2ccc(O)c(O)c2)oc2c(OC3OC(CO)C(O)C(O)C3O)c(O)cc(O)c12 (configuration not stated),inactive
22,O=C(C1=C[C@H](c2coc3ccccc3c2=O)C[C@H](OCc2ccc(CO)cc2)O1)N1CCCCCCC1,inactive
23,C[C@H](CO)N1C[C@H](C)[C@@H](CN(C)S(=O)(=O)c2cccs2)Oc2c(NC(=O)C3CCOCC3)cccc2C1=O,inactive
24,CC(C)N1C[C@H](CNCc2ccc(Oc3ccccc3)cc2)Oc2c(NC(=O)c3ccncc3)cccc2C1=O,inactive

row,Compound,cytotoxicity call
1,CCO[C@@H]1OC(C(=O)N2CCN(Cc3ccc4c(c3)OCO4)CC2)=C[C@H](c2ccc3c(c2)OCO3)[C@H]1CCCO,inactive
2,CNC[C@H]1Oc2cc(C#CC(C)(C)O)ccc2S(=O)(=O)N([C@H](C)CO)C[C@@H]1C,inactive
3,C[C@@H]1CN([C@H](C)CO)C(=O)c2cc(NC(=O)C3CC3)ccc2O[C@H]1CN(C)C(=O)Nc1ccc2c(c1)OCO2,inactive
4,C[C@H](CO)N1C[C@H](C)[C@H](CN(C)Cc2ccc(Oc3ccccc3)cc2)Oc2ccc(NC(=O)Nc3ccc(F)cc3)cc2C1=O,active
5,Cc1noc(C)c1S(=O)(=O)Nc1cccc2c1O[C@H](CN(C)C(=O)Nc1ccccc1)[C@H](C)CN([C@H](C)CO)C2=O,inactive
6,C[C@@H]1CN([C@H](C)CO)C(=O)Cc2cc(NC(=O)Nc3ccc(F)cc3)ccc2O[C@@H]1CN(C)S(=O)(=O)c1cn(C)cn1,inactive
7,C[C@@H]1CN([C@H](C)CO)C(=O)CCCn2cc(nn2)CO[C@H]1CN(C)Cc1cccc2c1OCCCO2,inactive
8,Cc1ccc(S(=O)(=O)Nc2ccc3c(c2)C(=O)N([C@H](C)CO)C[C@@H](C)[C@H](CN(C)S(=O)(=O)c2ccc(Cl)cc2)OCCCC[C@@H](C)O3)cc1,active
9,O=C(CN1CCOCC1)N/N=C/c1ccc([N+](=O)[O-])o1,inactive
10,C[C@@H]1CN([C@@H](C)CO)C(=O)c2cc(NC(=O)CCN3CCOCC3)ccc2O[C@@H]1CN(C)Cc1ccccc1,inactive
11,CC1COC2=C1C(=O)C(=O)c1c2ccc2c1CCCC2(C)C (configuration not stated),active
12,C[C@@H]1CN([C@@H](C)CO)C(=O)c2cc(-c3cncnc3)cnc2O[C@@H]1CN(C)C(=O)CN1CCOCC1,inactive
13,COc1ccccc1CNC(=O)C[C@H]1C[C@H]2c3cc(NC(=O)Nc4ccc(C(F)(F)F)cc4)ccc3O[C@H]2[C@@H](CO)O1,inactive
14,COc1ccc([Si](C)(C)[C@@H]2[C@@H](CCn3cc([C@H](O)c4ccccc4)nn3)O[C@]3(C(=O)N(Cc4ccc(N5C(=O)c6cccc7cccc5c67)cc4)c4ccccc43)[C@H]2C)cc1,active
15,COc1cccc(NC(=O)N2C[C@H](O)COC[C@@H]3O[C@@H](CC(=O)NCCCN4CCOCC4)CC[C@H]32)c1,inactive
16,C[C@@H]1CN([C@@H](C)CO)C(=O)c2cc(NC(=O)Nc3ccc4c(c3)OCO4)ccc2O[C@H]1CN(C)C(=O)Nc1cccc2ccccc12,inactive
17,O=C(O)[C@@H](O)c1ccccc1,inactive
18,C[C@@H]1CN([C@H](C)CO)C(=O)c2cc(NC(=O)Nc3ccc(F)cc3)ccc2O[C@@H](C)CCCCO[C@@H]1CN(C)C(=O)C1CCCCC1,inactive
19,COc1ccc(S(=O)(=O)N(C)C[C@@H]2Oc3ccc(NC(=O)Cn4cnnn4)cc3CC(=O)N([C@H](C)CO)C[C@@H]2C)cc1,inactive
20,CNC(=O)c1c(F)cccc1Nc1nc(Nc2cc3c(cc2OC)CCN3C(=O)CN(C)C)nc2[nH]ccc12,active
21,C[C@H]1CN([C@@H](C)CO)C(=O)c2cc(NS(=O)(=O)c3cn(C)cn3)ccc2O[C@@H]1CN(C)Cc1ccccc1,inactive
22,COc1ccc(C#Cc2cnc3c(c2)C(=O)N([C@H](C)CO)C[C@H](C)[C@@H](CN(C)C(=O)CN(C)C)O3)cc1,inactive
23,C[C@H]1CN([C@@H](C)CO)C(=O)Cc2cc(NC(=O)Cc3cn(C)c4ccccc34)ccc2O[C@H]1CN(C)S(=O)(=O)c1cn(C)cn1,inactive
24,C[C@@H]1CN([C@@H](C)CO)C(=O)Cc2cc(NS(=O)(=O)c3ccc(F)cc3)ccc2O[C@@H]1CN(C)CC1CC1,inactive
